Bioassay records from PubChem.
Phagocytosis inh: blocks phagocytosis by macrophages; actives 0.07% (n = 110,000); J774A.1 macrophage IgG-bead phagocytosis, imaging; inhibition, % at 5 µM;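 active means inhibition above the mean of the plate negative controls plus 5 SD, cut at about 13% in these data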;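 further: phagocytic index as fraction of beads internalized from green versus red external bead signal; plate controls were DMSO negative control for no effect and cytochalasin-D positive control for full effect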
cytoskel mod: modifiers of cytoskeleton assembly | HUVEC TNFa F-actin phalloidin imaging, high content | inhibition, % at 2 µM | actives 0.18% (n = 91,000) | AID 836;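 active means inhibition above the batch mean plus 3 SD and confirmed as a hit by visual image inspection, cut at about 30% in these data, passing the limit was not always enough; inconclusive means above the inhibition threshold but rejected on visual inspection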
E-sel TNF inh: TNF alpha driven E-selectin expression inhibition | HUVEC TNFa-induced E-selectin immunofluorescence, high content | inhibition, % at 2 µM | actives 0.71% (n = 120,000);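 active means inhibition above the batch mean plus 3 SD, and confirmed as a hit on visual image review, cut at about 43% in these data; inconclusive means passes the inhibition cutoff but fails visual image review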;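 further: 0% = TNF-stimulated DMSO wells and 100% = unstimulated control wells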
Insulin prom inh: TRM-6 insulin promoter activity inhibition; inhibition, % at 2 µM; TRM-6 cells (human fetal islet line), insulin promoter-eGFP reporter, imaging; reporter expression induced with tamoxifen; actives 0.9% (n = 130,000);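 active means inhibition above the mean plus 3 SD, with well images judged a real hit on visual review, cut at about 60% in these data, passing the limit was not always enough; inconclusive means inhibition over the cutoff but images rejected on review; inactive means inhibition not above the cutoff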
VCAM1 TNFa inh: reduces TNF alpha induced VCAM1 expression in HUVEC | inhibition, % at 2 µM | HUVEC TNFa-induced VCAM-1 immunofluorescence, high-content imaging | actives 0.48% (n = 95,000) | AID 802;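 active means inhibition above the batch mean plus 3 SD, with images confirmed as a hit by eye, cut at about 37% in these data; inconclusive means inhibition above that limit but hit not confirmed in images; inactive means inhibition not above that limit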;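 further: 0% = TNF-stimulated DMSO wells and 100% = unstimulated control wells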
HUVEC tox TNFa: HUVEC cytotoxicity counter-screen, TNF alpha stimulated | actives 0.17% (n = 93,000) | cell count reduction, % at 2 µM | HUVEC TNFalpha-stimulated, Hoechst cell count, imaging;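 active means cell count reduction exceeding the screen mean by over 5 SD, scaled to untreated wells per plate, cut at about 78% in these data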;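 further: cells counted after 24 h of TNF alpha exposure following the 1 h pretreatment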
* = called active by the depositor; ? = inconclusive; nt = no result shown; [ ] = remark or other dose. Most compounds without a hit are left out; they make up all but 1.6% or so of the library.

SMILES	Phagocytosis inh	cytoskel mod	E-sel TNF inh	Insulin prom inh	VCAM1 TNFa inh	HUVEC tox TNFa
Cc1ccc(C(=O)CSc2ncn[nH]2)cc1	-1.3	nt	nt	57.1	nt	nt
CSc1nc2nccc(-c3ccc(Oc4ccccc4)cc3)n2n1	nt	26.8	1.1	-21.4	85.8*	-42.3
Cn1c(=O)[nH]c(=O)c2c1nc(N1CCN(Cc3ccccc3)CC1)n2CCCc1ccccc1	0.0	-58.2	nt	-27.8	-4.5	-17.1
Cn1c(Cc2ccccc2)nnc1SCCC(=O)Nc1ccccc1	4.3	0.0	2.9	-44.0	5.0	-6.4
COc1cc2ccccc2cc1C(=O)NCC(c1cccs1)N(C)C (centres undefined)	nt	nt	-76.5	nt	nt	nt
O=c1c(-n2cncn2)c[nH]n1-c1cccc(Cl)n1	nt	nt	nt	91.7*	nt	nt
COCCNC(=O)Cn1c(=O)n(Cc2ccco2)c(=O)c2ccccc21	0.3	6.9	29.6	85.7*	14.9	10.0
N#C/C(=N\Nc1ccccc1F)c1nc(-c2ccccc2)cs1	nt	nt	5.2	-11.8	nt	nt
COc1ccc(C(=O)Nn2c(SCC(=O)N3CCC(C)CC3)nc3ccccc3c2=O)cc1	nt	-9.6	16.7	11.4	15.7	3.8
CC(=O)Nc1ccc2c(c1)ncn2-c1ccc(C)cc1	nt	nt	-12.7	nt	nt	nt
O=C(CSc1nc2ncc(Cl)cc2[nH]1)N(Cc1ccccc1)C1CCS(=O)(=O)C1 (centres undefined)	nt	nt	-31.2	nt	nt	nt
CCc1cccc(CC)c1NC(=O)C1SC(=Nc2ccccc2C)C(c2nc3ccccc3s2)=C1N (centres undefined)	-1.5	-23.7	-0.9	10.8	59.1*	-2.9
CCCCn1c(CN(C)Cc2ccccc2)nc2c1c(=O)n(C)c(=O)n2C	-0.5	6.2	-1.6	71.4*	-3.5	9.6
COc1ccccc1-n1cc(CN2CCN(C3CCCCC3)C(CCO)C2)cn1 (centres undefined)	nt	nt	-33.1	nt	nt	nt
COc1ccc(CN2CCCCC2C(=O)Nc2ccc(OC)c(OCC(C)C)c2)cc1OC (centres undefined)	nt	7.2	6.3	27.6	96.7*	-10.1
Cc1nnc(NN2CCOCC2)[nH]c1=O	nt	nt	-0.5	nt	nt	nt
COc1cc2c(cc1NC(=O)Nc1ccccc1)oc1ccccc12	nt	1.1	99.8*	6.9	-8.3	-8.6
NC(=O)C1CCCN(C(=S)Nc2cccc3ccccc23)C1 (centres undefined)	-4.9	nt	69.6*	nt	nt	nt
CCCCOc1ccc(/C=C/C(=O)NC2=Nc3ccccc3NC(C)=C2C(=O)OCC)cc1OC	nt	nt	-24.6	nt	nt	nt
O=C(NCc1cccnc1)c1csc2c1CCCC2	-4.3	nt	14.6	-32.0	nt	nt
Cc1ccc(S(=O)(=O)NNC(=O)C2COc3ccccc3O2)cc1C (centres undefined)	nt	nt	-13.8	-25.0	nt	nt
COc1ccc(-n2c(C)nc(=O)c(-c3ccccc3)c2C)cc1	nt	38.3	2.7	38.5	-5.9	-26.7
COc1ccc(CNC(=O)c2ccc(Br)o2)cc1	nt	nt	nt	42.9	nt	nt
COc1ccc(-c2nc(-c3ccc(NC(=O)c4ccc(Br)o4)cc3)no2)cc1OC	-1.7	-6.9	nt	-20.0	76.0*	39.1
COc1ccc(N(CC(=O)NCCC2=CCCCC2)S(=O)(=O)c2ccccc2)c(OC)c1	nt	nt	nt	-77.8	nt	nt
SMILES	Phagocytosis inh	cytoskel mod	E-sel TNF inh	Insulin prom inh	VCAM1 TNFa inh	HUVEC tox TNFa
CC1=C(C(=O)N2CCOCC2)C(c2ccc(OC(F)F)cc2)NC(=S)N1c1ccccc1 (centres undefined)	nt	nt	nt	36.8	nt	nt
CCOC(=O)c1cc2c(ccn2C)n1CC(=O)N1CCC(Cc2ccccc2)CC1	0.0	nt	95.8*	-6.2	nt	nt
CCOc1ccccc1C1CC(=O)Nc2cc3c(cc21)OCCO3 (centres undefined)	1.3	-11.4	nt	21.4	67.7	45.9
O=C(O)C1C2CCC(O2)C1C(=O)NCc1ccc(Cl)cc1 (centres undefined)	-0.2	nt	nt	61.5*	nt	nt
Cc1ccc(-c2noc(CSc3nc(N)cc(N)n3)n2)cc1	0.0	34.9*	nt	nt	30.3	72.2
COC(=O)c1c(NC(=O)C2COc3ccccc3O2)sc2c1CCN(Cc1ccccc1)C2 (centres undefined)	0.4	nt	63.2*	nt	nt	nt
Cc1ccc(C2(C)NC(=O)N(CCOc3ccccc3)C2=O)cc1 (centres undefined)	0.2	23.4	81.7*	14.7	16.8	3.6
COc1cc(/C=N\NC(=O)c2c(C)nc3cc(C)ccn23)ccc1O	nt	nt	nt	16.7	nt	nt
O=C(NC1=NCCS1)c1ccccc1OCc1ccc(F)cc1	nt	nt	-10.0	-30.0	nt	nt
O=C(c1ccc2snnc2c1)N1CCCCC1	nt	-11.2	-3.6	-466.7	-4.3	-12.7
O=C(C1CC1)N1CCc2cc(Br)cc(S(=O)(=O)NCCCN3CCCC3)c21	1.3	nt	66.2*	11.5	nt	nt
c1ccc(NCc2nc(-c3ccccc3)no2)cc1	nt	-15.6	7.4	80.0*	-12.0	-3.8
COC(=O)c1c(-c2ccccc2)csc1NC(=O)c1ccco1	-0.2	-18.6	71.2*	nt	2.6	7.5
Cc1cc(C)n(-c2nc3ccccc3nc2N2CCCC2)n1	nt	-1.9	-8.4	-393.3	3.8	0.4
O=C(Cc1ccccc1)NNC(=O)c1cnccn1	-10.2	nt	nt	40.7	nt	nt
O=C(O)C1CCCN1S(=O)(=O)c1ccc(Br)s1 (centres undefined) (tested in a mixture with another compound)	0.8	7.4	89.5*	nt	-9.7	-12.2
CC1CCN(C(=O)CN(c2ccc(Cl)c(C(F)(F)F)c2)S(C)(=O)=O)CC1	154.7*	1.1	3.4	48.6	22.8	-2.3
Cc1cc(C)n2nc(N)c(N=Nc3cccc(Cl)c3)c2n1	0.2	nt	nt	61.5*	nt	nt
O=C(c1ccc2snnc2c1)N1CCSCC1	0.0	-45.3	nt	-35.7	78.5*	83.7*
Cc1cc2cc(C)c(NCCNC(=O)c3cccs3)nc2cc1C	nt	nt	-10.8	nt	nt	nt
CCOC(=O)C1CCCN(C(=O)COc2ccc(N(C)S(=O)(=O)c3ccc(F)cc3)cc2)C1 (centres undefined)	nt	nt	nt	-68.8	nt	nt
CCCn1c(CN(C)Cc2ccccc2)nc2c1c(=O)n(C)c(=O)n2C	nt	8.8	-6.5	0.0	7.8	-8.5
CC(C)(C)c1cc(S(=O)(=O)CCc2ccccn2)cc(C(C)(C)C)c1F	153.3*	-2.3	21.7	-13.9	1.4	6.7
CC(C)c1ccccc1NC(=S)NCCCn1ccnc1	nt	nt	12.9	14.3	nt	nt
Cc1cccc(-n2nnnc2SCc2csc(-c3ccccc3)n2)c1	nt	-6.3	-4.5	20.0	11.7	87.9*
SMILES	Phagocytosis inh	cytoskel mod	E-sel TNF inh	Insulin prom inh	VCAM1 TNFa inh	HUVEC tox TNFa
COc1ccc(NC(=O)C2CCCNC2)cc1OCC(C)C (centres undefined)	2.0	41.7	19.1	nt	-11.0	-4.0
C/C(=N\N1CCN(C)CC1)c1ccc(OC(F)F)cc1	nt	nt	nt	75.0*	nt	nt
O=C1CC(C(=O)N(c2ccccc2)C(C(=O)NC2CCCC2)c2ccncc2)CS1 (centres undefined)	nt	nt	nt	-52.9	nt	nt
C=CCNS(=O)(=O)c1nc(C)c(Cl)c(C)c1C#N	27.3*	nt	78.5*	nt	nt	nt
COc1ccc2cc(CN(CCO)C(=O)c3ccccc3F)c(=O)[nH]c2c1	-0.3	-2.6	99.7*	14.8	-1.1	0.8
O=C1Nc2ccc(F)cc2C12Nc1ccccc1-c1nnc(SCc3ccccc3)nc1O2 (centres undefined)	nt	-1.5	11.6	75.0*	10.7	-4.0
COc1ccccc1NC(=O)CC(=O)CSc1nnc(-c2ccc(C)cc2)n1C	0.3	18.8	32.1	nt	11.8	-17.2
COC(=O)c1[nH]c2cccc(OC)c2c1NC(=O)C(C)N1CCC(C)CC1 (centres undefined)	3.1	9.6	-3.2	-32.1	-23.1	-30.1
